# Data: PubChem BioAssay (EPA / NIEHS)
# Records with an inconclusive call do not appear. Activity calls are given as the source filed them. Rule for the calls: active = hit-call score of the fitted dose curve at least 0.9, where 1 is the maximum; inconclusive = response in the unintended direction; inactive = score below 0.9.
# How the values were obtained:
# [1] = test system: turtle Estrogen Receptor (ESR1), gene 101933533; test: ATG_trERa_XSP1: Attagene TRANS-FACTORIAL Multi-Species (XSP1) HepG2 Assay for turtle Estrogen Receptor (ESR1) (AID 2283781)
# Procedure, shortened: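 Turtle ERa as a GAL4 chimera in transiently transfected HepG2 cells; reporter mRNA quantified 24 h after dosing by RT-PCR and capillary electrophoresis. 3 nM 6-alpha-fluorotestosterone present; gain of signal versus DMSO.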
# [2] = target: Estrogen receptor beta (Homo sapiens) (UniProt Q92731); test: ATG_hERb_XSP1: Attagene TRANS-FACTORIAL Multi-Species (XSP1) HepG2 Assay for human Estrogen Receptor (ESR2) (AID 2283788)
# Estrogen receptor beta (Homo sapiens), sequence (Q92731 whole entry, looked up): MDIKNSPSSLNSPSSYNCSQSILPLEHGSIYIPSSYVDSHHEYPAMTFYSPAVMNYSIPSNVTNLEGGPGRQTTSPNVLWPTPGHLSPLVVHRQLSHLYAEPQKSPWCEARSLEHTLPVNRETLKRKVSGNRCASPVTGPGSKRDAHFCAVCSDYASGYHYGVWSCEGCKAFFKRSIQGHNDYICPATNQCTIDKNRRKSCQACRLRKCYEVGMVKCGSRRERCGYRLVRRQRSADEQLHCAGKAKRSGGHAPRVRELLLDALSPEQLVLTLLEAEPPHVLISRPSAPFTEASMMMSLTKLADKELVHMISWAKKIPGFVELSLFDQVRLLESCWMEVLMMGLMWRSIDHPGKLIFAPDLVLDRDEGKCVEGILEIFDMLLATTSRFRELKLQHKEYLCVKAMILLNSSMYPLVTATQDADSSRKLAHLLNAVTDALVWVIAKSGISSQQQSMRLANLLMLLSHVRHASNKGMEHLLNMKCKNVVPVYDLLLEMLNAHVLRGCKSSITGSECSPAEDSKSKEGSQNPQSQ
# Protocol: ATG_XSP1_multi-species_TRANS is a cell-based, multiplexed assay created by modifying the existing Attagene TRANS-FACTORIAL system to include a panel of nuclear receptors from some or all the following species: human (Homo sapiens), mouse (Mus musculus), frog (Xenopus laevis), zebrafish (Danio rerio), chicken (Gallus gallus), and turtle (Chrysemys picta). The ECOTOX-FACTORIAL format uses HepG2, a human liver cell line, with measurements taken at 24 hours after chemical dosing in a 24-well plate. Xsp1 included 3 nM 6-alpha-fluorotestosterone to partially stimulate the androgen receptor.ATG_hERb_XSP1 is one of 29 assay components measured or calculated from the ATG_XSP1_multi-species_TRANS assay. It is designed to make measurements of mRNA induction, a form of inducible reporter, as detected with fluorescence intensity signals by Reverse transcription polymerase chain reaction (RT-PCR) and Capillary electrophoresis technology.The assay endpoint ATG_hERb_XSP1 was analyzed in the positive analysis fitting direction relative to DMSO as the negative control and baseline of activity. […] Furthermore, this assay endpoint can be referred to as a primary readout, because this assay has produced multiple assay endpoints where this one serves a reporter gene function. […]
# [3] = ATG_M_19_XSP1: Attagene TRANS-FACTORIAL Multi-Species (XSP1) HepG2 Assay for M19 Transcription Factor (Internal Marker) (AID 2283798)
# Procedure, shortened: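 HepG2 cells transiently transfected with multiplexed GAL4-UAS reporter units, dosed 24 h with 3 nM 6-alpha-fluorotestosterone present for partial AR stimulation. Reporter mRNA measured by RT-PCR with capillary electrophoresis; gain-of-signal fitted relative to DMSO.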
# [4] = test system: zebrafish Peroxisome Proliferator-activated Receptor gamma (PPARg), gene 557037; test: ATG_zfPPARg_XSP1: Attagene TRANS-FACTORIAL Multi-Species (XSP1) HepG2 Assay for zebrafish Peroxisome Proliferator-activated Receptor gamma (PPARg) (AID 2283801)
# Procedure, shortened: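 HepG2 cells transiently transfected with GAL4-UAS reporter units including a zebrafish PPARg–GAL4 chimera, dosed 24 h with 3 nM 6-alpha-fluorotestosterone present. Reporter mRNA quantified by RT-PCR, FAM labelling, HpaI digestion and capillary electrophoresis; induction versus DMSO.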
# [5] = target: Nuclear receptor subfamily 1 group I member 2 (Mus musculus) (UniProt O54915); test: ATG_mPXR_XSP1: Attagene TRANS-FACTORIAL Multi-Species (XSP1) HepG2 Assay for mouse Pregnane X Receptor (PXR) (AID 2283803)
# Nuclear receptor subfamily 1 group I member 2 (Mus musculus), sequence (O54915 whole entry, looked up, the tested form may be a part): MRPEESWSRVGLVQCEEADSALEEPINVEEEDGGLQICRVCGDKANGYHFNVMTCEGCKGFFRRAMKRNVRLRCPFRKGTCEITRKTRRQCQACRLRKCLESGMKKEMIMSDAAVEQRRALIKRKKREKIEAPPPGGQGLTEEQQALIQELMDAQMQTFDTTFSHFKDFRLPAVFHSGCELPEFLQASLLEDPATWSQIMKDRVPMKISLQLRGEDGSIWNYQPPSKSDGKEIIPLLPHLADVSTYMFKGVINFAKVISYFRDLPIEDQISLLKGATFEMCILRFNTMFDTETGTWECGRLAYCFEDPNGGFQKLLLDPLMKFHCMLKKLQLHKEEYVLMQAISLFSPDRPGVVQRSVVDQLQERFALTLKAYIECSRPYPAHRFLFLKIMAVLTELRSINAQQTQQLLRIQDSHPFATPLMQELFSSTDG
# Procedure, shortened: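 Transiently transfected HepG2 cells expressing a receptor-Gal4 chimera drive a GAL4-UAS reporter; 3 nM 6-alpha-fluorotestosterone included. Reporter mRNA read 24 h post-dose by RT-PCR and capillary electrophoresis; gain of signal relative to DMSO.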
# [6] = test system: turtle Thyroid Hormone Receptor, alpha (TRa), gene 101949057; test: ATG_trTRa_XSP1: Attagene TRANS-FACTORIAL Multi-Species (XSP1) HepG2 Assay for turtle Thyroid Hormone Receptor, alpha (TRa) (AID 2283806)
# Procedure, shortened: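 HepG2 cells transiently transfected with GAL4-UAS reporter units and chimeric receptor-Gal4 constructs, with 3 nM 6-alpha-fluorotestosterone present. Reporter mRNA was quantified 24 h after dosing by RT-PCR, 6-FAM labelling and capillary electrophoresis; gain of signal versus DMSO.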
# [7] = ATG_XTT_Cytotoxicity_XSP1: Cytotoxicity Assessment in the Attagene TRANS-FACTORIAL Multi-Species (XSP1) HepG2 Assay (AID 2283810)
# Protocol: ATG_XSP1_XTT_Cytotoxicity_multi-species is a cell-based, single-readout assay that uses HepG2, a human liver cell line, with measurements taken at 24 hours after chemical dosing in a 24-well plate. Xsp1 included 3 nM 6-alpha-fluorotestosterone to partially stimulate the androgen receptor.ATG_XTT_Cytotoxicity_XSP1 is an assay component measured from the ATG_XSP1_XTT_Cytotoxicity_multi-species assay. It is designed to make measurements of cell number, a form of viability reporter, as detected with fluorescence intensity signals by XTT cytotoxicity assay technology.This assay endpoint, ATG_XTT_Cytotoxicity_XSP1, was analyzed in the positive analysis fitting direction relative to DMSO as the negative control and baseline of activity. Using a type of viability reporter, loss-of-signal activity can be used to understand changes in the viability. Furthermore, this assay endpoint can be referred to as a primary readout, because the performed assay has only produced 1 assay endpoint. […]
# Human liver HepG2 cells are transiently transfected with multiple reporter transcription units (MRTUs) in 6-well plates using FuGene 6 reagent (Roche; 3 ml FuGene/1 mg DNA). […] A major difference between the CIS and TRANS system is that in CIS activities of endogenous TFs are measured, whereas the TRANS assay evaluates changes in activities of exogenous, chimeric NR-Gal4 proteins. […]
smiles,measurement,setting,value
C(=C(c1ccccc1)c1ccccc1)c1ccccc1,AC50,[1],20.8 nM (active)
same,AC50,[2],17 nM (active)
same,outcome,[3],inactive
same,outcome,[4],inactive
same,outcome,[5],inactive
same,outcome,[6],inactive
same,outcome,[7],inactive
